Source: PubChem BioAssay (several laboratories)
Wnt act: activators of Wnt/beta-catenin signaling | Wnt/beta-catenin reporter cell assay, activator, plate reader | activation, % at 9.35 µM | 300,000 tested, 1.2% active; in the data active means activation above about 30%, passing the limit was not always enough; inconclusive means no clear call, values can overlap the other calls
esBAF inh: blocks esBAF chromatin remodeling in mouse ES cells; Bmi1-luciferase knock-in reporter, 24 h; 100% = twice the neutral-well signal; reporter increase, % at 12.5 µM; 350,000 tested, 2% active; AID 602393; in the data active means activation above about 40%; inconclusive means no clear call, values can overlap the other calls;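 further: a rise in the Bmi1 reporter signal indicates esBAF inhibition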
MITF TRPM1 HTS: activators of MITF-driven TRPM1 promoter activity in SK-MEL-5 cells; SK-MEL-5 TRPM1-promoter luciferase, 24 h; % of positive control, neutral wells = 0; activation, % at 12.5 µM; 300,000 tested, 0.75% active; AID 588334;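 active means mean activation of at least 80% with every replicate also reaching 80%; inconclusive means mean reaches 80% but some replicate falls short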
FXN GAA850 act: increases GAA850 frataxin promoter reporter activity | HEK293 lucGAA850 FXN promoter luciferase reporter, 24 h; percent of 10 µM SAHA response | 360,000 tested, 0.56% active | AID 540364 | activation, % at 6 µM;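 active means activation above the average of all compounds screened plus 3 SD, cutoff fixed separately per campaign, cut at about 7.5% in these data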
Each line names hits and unclear results; the compound was inactive in the other large screens. An excerpt weighted towards active compounds, which were near 2.8% of everything screened.

CN1c2ccc(-c3cccc(C#N)c3)cc2[C@H]2[C@H](CCN2S(=O)(=O)c2ccccc2)[C@H]1CO	none (no result: Wnt act, MITF TRPM1 HTS, FXN GAA850 act)
CSc1nc2sc3c(c2c(=O)n1C)CCC(C)C3 (centres undefined)	none (no result: Wnt act)
O=C(c1ccco1)n1nc(-c2ccccc2)nc1NCc1ccco1	none (no result: Wnt act)
Cc1ccc(C(=O)CSc2ccccn2)cc1	esBAF inh 49 (no result: Wnt act)
Nc1ccc2cc3ccccc3cc2c1	esBAF inh 49, MITF TRPM1 HTS inconclusive
C[C@H](CO)N1C[C@H](C)[C@H](CN(C)CC2CC2)Oc2c(NS(C)(=O)=O)cccc2C1=O	none (no result: Wnt act, MITF TRPM1 HTS, FXN GAA850 act)
COc1ccc(-c2csc(-c3ccccc3)n2)c(OC)c1	MITF TRPM1 HTS 86 (no result: esBAF inh)
CO[C@H]1CN(C)C(=O)c2ccc(NS(C)(=O)=O)cc2OC[C@H](C)N(C(=O)c2ccc3c(c2)OCO3)C[C@H]1C	none (no result: Wnt act, MITF TRPM1 HTS, FXN GAA850 act)
C[C@@H]1CN([C@@H](C)CO)C(=O)c2cc(C#CCc3ccccc3)cnc2O[C@H]1CN(C)Cc1cccc(F)c1	none (no result: Wnt act, MITF TRPM1 HTS, FXN GAA850 act)
O=C1COc2ccc(OCc3ccc(F)cc3)cc21	MITF TRPM1 HTS 90 (no result: Wnt act)
C[C@@H]1CN([C@H](C)CO)C(=O)c2cc(NC(=O)Nc3ccc(C(F)(F)F)cc3)ccc2O[C@H]1CN(C)C(=O)Nc1ccc(C(F)(F)F)cc1	none (no result: Wnt act, MITF TRPM1 HTS, FXN GAA850 act)
Cc1noc(C)c1NC(=O)N(C)C[C@H]1OCCCC[C@H](C)Oc2ccc(NC(=O)NC(C)C)cc2C(=O)N([C@@H](C)CO)C[C@@H]1C	none (no result: Wnt act, MITF TRPM1 HTS, FXN GAA850 act)
COc1cccc2cc(CC(=O)c3ccc(C)cc3C)c(=O)oc12	esBAF inh 87, MITF TRPM1 HTS 90
COc1ccc(C2=Nc3ccccc3OC2)cc1	esBAF inh 64
O=C(NNS(=O)(=O)c1ccccc1)C1CCN(S(=O)(=O)c2ccccc2)CC1	Wnt act 42
C[C@@H](NC(=O)C[C@H]1CC[C@@H]2[C@H](COC[C@H](O)CN2C(=O)Nc2cc(Cl)cc(Cl)c2)O1)c1ccccc1	none (no result: Wnt act, MITF TRPM1 HTS, FXN GAA850 act)
O=C(Nc1nccs1)c1ccc(-c2ccc(F)cc2)o1	Wnt act 37.4, MITF TRPM1 HTS 141.8 (no result: esBAF inh)
COc1ccc(/C=C2/C(=O)N(c3ccccc3)N=C2C)cc1OC	none (no result: MITF TRPM1 HTS)
Cc1ccnc(NC(=O)c2ccc(OCC3CCCO3)cc2)c1 (centres undefined)	Wnt act 35 (no result: esBAF inh)
CC(=O)NC12CC3CC(C1)CC(C(=O)Nc1nc4ccc(F)cc4s1)(C3)C2	esBAF inh 44.7
CCC(C)c1ccc(NC(=O)C2CCCN(c3ncccn3)C2)cc1 (centres undefined)	esBAF inh 48 (no result: Wnt act, MITF TRPM1 HTS)
CN1c2ccc(C3=CCCCC3)cc2[C@@H]2[C@@H](CCN2C(=O)NC2CCCCC2)[C@H]1CO	none (no result: Wnt act, MITF TRPM1 HTS, FXN GAA850 act)
CC(=O)NC(=S)Nc1ccc(-c2nc3ccc(C)cc3s2)cc1	none
CCCCc1ccc(NC(=O)Nc2cccnc2)cc1	esBAF inh 51
O=C(c1cc(-c2ccccc2Cl)on1)N1CCN(C(=O)c2ccco2)CC1	none (no result: Wnt act)
Cc1ccc(Nc2nc3ccccc3o2)cc1F	Wnt act 31
c1ccc2c(-c3nnc(SCc4cn5ccccc5n4)o3)c[nH]c2c1	none (no result: Wnt act)
O=C(C[C@H]1C[C@H]2c3cc(NC(=O)Cc4ccncc4)ccc3O[C@H]2[C@@H](CO)O1)NCc1cccnc1	none (no result: Wnt act, MITF TRPM1 HTS, FXN GAA850 act)
CO[C@@H]1CN(C)C(=O)c2cc(NC(=O)Nc3ccc(Cl)cc3)ccc2OC[C@@H](C)N(C)C[C@@H]1C	none (no result: Wnt act, MITF TRPM1 HTS, FXN GAA850 act)
CCCCn1c(N)c(N(Cc2ccccc2OC)C(=O)CC2OC(=O)c3ccccc32)c(=O)[nH]c1=O (centres undefined)	Wnt act 31.8
COC(=O)c1ccc2nc(Nc3nc4ccc(F)cc4s3)sc2c1	none
O=c1cc(-c2ccc(O)c(O)c2)oc2cc(O)cc(O)c12	MITF TRPM1 HTS 101, FXN GAA850 act 11
COc1ccccc1NC(=O)Nc1ccc2c(c1)C(=O)N(C)C[C@H](OC)[C@H](C)CN(C)[C@H](C)CO2	none (no result: Wnt act, MITF TRPM1 HTS, FXN GAA850 act)
O=[N+]([O-])c1ccccc1N/N=C/c1c[nH]c2ccccc12	esBAF inh 43 (no result: Wnt act)
CCOc1ccc(NC(=O)CN(c2ccc(OC)cc2)S(C)(=O)=O)cc1	esBAF inh 67 (no result: Wnt act)
CCOc1cc(/C=N/NC(=O)N/N=C/c2ccc(O)c(OCC)c2)ccc1O	Wnt act 49 (no result: esBAF inh, MITF TRPM1 HTS, FXN GAA850 act)
CCOC(=O)C1CCN(C(=O)c2cc(COc3ccc(F)cc3F)on2)CC1	MITF TRPM1 HTS 111.1 (no result: esBAF inh)
CN(/N=C/c1ccc(Cl)cc1Cl)c1ncc(Cl)cc1C(F)(F)F	none
Cn1c(=NC(=O)c2ccccc2[N+](=O)[O-])sc2cccc(F)c21	Wnt act inconclusive, MITF TRPM1 HTS 100
CO[C@H]1CN(C)C(=O)c2cc(NC(=O)c3ccc(F)cc3)ccc2OC[C@@H](C)N(C(C)=O)C[C@H]1C	none (no result: Wnt act, MITF TRPM1 HTS, FXN GAA850 act)
COC(=O)c1ccc(-c2ccc(Cl)cc2)nc1C	MITF TRPM1 HTS 92.6 (no result: Wnt act)
CCc1ccc(NC(=O)c2ccc3nc(N)sc3c2)cc1	esBAF inh 49.8, MITF TRPM1 HTS inconclusive (no result: Wnt act)
Cn1c(CNc2ccccc2)nc2ccccc21	esBAF inh 66 (no result: Wnt act)
O=C(/C=C/c1ccccc1)NCCC1=CCCCC1	esBAF inh 71
COc1ccc(O)c(-c2nc(N)nc(N)n2)c1	none
Cc1ccc2nc(-c3ccc(N4C(=N)SC5CS(=O)(=O)CC54)cc3)sc2c1 (centres undefined)	MITF TRPM1 HTS 104 (no result: Wnt act, esBAF inh)
Nc1nc(SCc2ccccc2Cl)[nH]c(=O)c1-c1ccccc1	none (no result: Wnt act)
Cc1cccc(NC(=O)Nc2ccc(C)c(C)c2)n1	Wnt act 35, esBAF inh 48
COC(=O)C[C@H]1CC[C@@H]2[C@@H](COc3ccc(NC(=O)C4CCOCC4)cc3C(=O)N2C)O1	none (no result: Wnt act, MITF TRPM1 HTS, FXN GAA850 act)
O=[N+]([O-])c1cccc(-c2nnc(-c3ccccc3)o2)c1	Wnt act 46 (no result: esBAF inh)
Cc1nc(Nc2ccccc2)sc1C(=O)c1ccccc1	Wnt act 42 (no result: esBAF inh, MITF TRPM1 HTS)
N/C(=N\OC(=O)Cc1ccccc1[N+](=O)[O-])c1cccc(Br)c1	Wnt act 36.5
O=C(NCC1CCCO1)c1ccc(COc2ccccc2)cc1 (centres undefined)	esBAF inh 48.7
O=C(CSCCO)Nc1cccc2ccccc12	none (no result: Wnt act)
COc1ccc(/C=C(\CC(=O)O)c2nc3ccccc3o2)cc1	esBAF inh 69.4
CC(C)(C)c1cc(NC(=O)Nc2ccccc2)no1	Wnt act 41, MITF TRPM1 HTS 113
Cc1occc1-c1nnc(SC(C)C(=O)Nc2ccccc2F)o1 (centres undefined)	Wnt act 42 (no result: esBAF inh)
CCSc1nsc(NC(=O)Nc2ccccc2Cl)n1	esBAF inh 41 (no result: MITF TRPM1 HTS)
C[C@H]1CN([C@@H](C)CO)C(=O)c2cc(-c3ccccc3)cnc2O[C@@H]1CN(C)C	none (no result: Wnt act, MITF TRPM1 HTS, FXN GAA850 act)
Cc1noc(C)c1NC(=O)N(C)C[C@H]1Oc2ccc(NC(=O)Nc3ccc(C(F)(F)F)cc3)cc2C(=O)N([C@@H](C)CO)C[C@@H]1C	none (no result: Wnt act, MITF TRPM1 HTS, FXN GAA850 act)
C[C@@H]1CN([C@@H](C)CO)C(=O)Cc2cc(NS(=O)(=O)c3ccc(Cl)cc3)ccc2O[C@@H]1CN(C)Cc1ccc(C(=O)O)cc1	none (no result: Wnt act, MITF TRPM1 HTS, FXN GAA850 act)
CCc1ccc(NC(=O)c2cc(-c3ccco3)on2)cc1	esBAF inh 66, MITF TRPM1 HTS 101 (no result: Wnt act)
Cc1ccc2nc(-c3ccc(N)cc3)sc2c1	none (no result: esBAF inh, MITF TRPM1 HTS)
Cc1ccccc1C(=O)Oc1ccc(-c2csnn2)cc1	esBAF inh 50.6
COc1ccccc1C1CCN(C(=O)c2cnn(-c3ccccc3)c2C)CC1	Wnt act 41
Cc1nc(NC(=O)c2ccccc2)nc2cc3c(cc12)OCO3	esBAF inh 49
COc1cc(C(=O)N/N=C/c2ccc(OC(=O)c3cccc(C)c3)cc2)ccc1O	none
CCN(CC)c1ccc(/C=N/NC(=O)c2ccoc2C)c(O)c1	Wnt act 47 (no result: esBAF inh)
C[C@@H]1CCCCO[C@@H](CN(C)Cc2ccc3c(c2)OCO3)[C@@H](C)CN([C@H](C)CO)C(=O)c2cc(NC(=O)c3ccccc3)ccc2O1	none (no result: Wnt act, MITF TRPM1 HTS, FXN GAA850 act)
CC(=O)C1=C(c2cccc([N+](=O)[O-])c2)N(C(C)=O)n2c(C)nnc2S1	Wnt act 75 (no result: esBAF inh)
